We go through 39 compounds from PubChem BioAssay (NCATS).

Results with a measured potency or affinity are listed apart. Activity calls are given as the source filed them. No rule for the calls is given here.
Also: 0% is about no effect.

The conditions of this test: Ebola virus entry assay, green fluorescence channel.
With `C[C@@H]1CN(c2c(F)c(F)c3c(=O)c(C(=O)O)cn(C4CC4)c3c2F)C[C@H](C)N1`, the efficacy is -15.7% (inactive).
As to `CCCc1c2oc(C(=O)O)cc(=O)c2cc2c(=O)cc(C(=O)O)n(CC)c12`, the efficacy is 16% (inactive).
As for `CC(=O)N(c1onc(C)c1C)S(=O)(=O)c1ccc(N)cc1`, the figure is -8.94% (inactive).
To `O=C(O)CCCC[P+](c1ccccc1)(c1ccccc1)c1ccccc1` belongs 19.9% (inactive); to `O=C(c1ccccc1)c1ccccc1`, 10.2% (inactive); to `Cc1scc2c1N(C(=O)CN1CCN(C)CC1)c1ccccc1NC2=O`, 20.4% (inactive).
To `O=c1[nH]c(=O)n([C@H]2CCCO2)cc1F` belongs -34.9% (inactive).
Regarding `COc1cccc2c1C(=O)c1c(O)c3c(c(O)c1C2=O)C[C@@](O)(C(=O)CO)CC3OC1CC(N2CCOC(OC)C2)C(O)C(C)O1` (some centres undefined), the efficacy was 57.9% (inactive).
As for `CN(C)CCOC(=O)COc1ccc(Cl)cc1`, the figure is 14.4% (inactive); as for `CN1CCC(O)(c2ccc(F)cc2)C(C(=O)c2ccc(F)cc2)C1` (centres undefined), 22.6% (inactive); as for `Cc1cc(O)cc(C)c1Cl`, -20.2% (inactive).
For the compound `Cc1nc2ccccn2c(=O)c1CCN1CCC(C(=O)c2ccc(F)cc2)CC1`, the efficacy was 25.5% (inactive).
As for `Cc1c(I)c(=O)n(-c2ccccc2)n1C`, the figure is -23.5% (inactive).
To `CC(N)CCCC(C)(C)O` (centres undefined) belongs -22.7% (inactive).
To `Cc1cc2cc3c(C)cc(=O)oc3c(C)c2o1` belongs -24.3% (inactive).
With `NC(=O)n1c(O)c(C(=O)c2cccs2)c2cc(Cl)ccc21`, the efficacy is 15% (inactive).
Consider `CC(=O)OCC1=C(C(=O)O)N2C(=O)[C@@H](N)[C@H]2SC1`, for which the efficacy was 11.9% (inactive).
As for `Nc1ccc(C(=O)O)cc1`, the figure is -10.9% (inactive); as for `CCN(CC)CCc1c[nH]c2ccccc12`, 21.6% (inactive); as for `COC(=O)CCCCC(CCSS/C(CCO)=C(\C)N(C=O)Cc1cnc(C)nc1N)SC(C)=O` (centres undefined), -13.6% (inactive).
As for `C/C(=N\O)[C@@H](C)NCC(C)(C)CN[C@H](C)/C(C)=N/O`, the figure is -29.3% (inactive); as for `CCC(C(=O)NC(=O)NC(C)=O)c1ccccc1` (centres undefined), -14.5% (inactive); as for `COc1ccc2c(c1OC)C(=O)O[C@H]2[C@@H]1c2cc3c(cc2CCN1C)OCO3`, 26.4% (inactive).
As for `CCCCCCCCCCCCCCCC(=O)NCCO`, the figure is 20.8% (inactive).
Consider `CC(C)c1c(CN(C)C(C)Cc2ccccc2)n(C)n(-c2ccccc2)c1=O` (centres undefined), for which the efficacy was -15% (inactive).
To `O=C(CCOCCOCCOCCOCCC(=O)Nc1c(I)cc(I)c(C(=O)O)c1I)Nc1c(I)cc(I)c(C(=O)O)c1I` belongs -16.9% (inactive); to `CC(O)CCCCn1c(=O)c2c(ncn2C)n(C)c1=O` (centres undefined), 23.8% (inactive); to `CCC(C)(C)c1ccc(O)cc1`, 13.1% (inactive).
As for `CCOC(=O)Oc1ccc(CCNC(=O)[C@H](CCSC)NC(C)=O)cc1OC(=O)OCC`, the figure is -12.4% (inactive); as for `CC(C)(Sc1cc(C(C)(C)C)c(O)c(C(C)(C)C)c1)Sc1cc(C(C)(C)C)c(O)c(C(C)(C)C)c1`, -17.7% (inactive); as for `NCCNCCNCCNCCN`, -17.9% (inactive).
For the compound `O=C(OCc1ccccc1)c1ccccc1`, the efficacy was -23.2% (inactive).
As for `Cc1cc(=O)c2c(O)c3c(O)cc(=O)c4c3c3c(cc(O)c1c23)C(C)(C)C=4O`, the figure is -11.2% (inactive); as for `O=C(CN1CCNCC1)NC1CCCCC1`, 48.3% (inactive); as for `CC(=O)NCCCCCC(=O)O`, -20.5% (inactive).
Regarding `O=C1c2c(O)cccc2Cc2cccc(O)c21`, the efficacy is -17.8% (inactive).
To `O=c1[nH]c(=O)n([C@H]2C[C@H](O)[C@@H](CO)O2)cc1Br` belongs -9.16% (inactive); to `Nc1ccc([As](=O)(O)O)cc1`, -24.9% (inactive).
Regarding `COc1ccc(/C=N/NC(=O)c2ccncc2)cc1OC`, the efficacy was 14.8% (inactive).
